Bioassay records from PubChem.
Compounds with a hit are over-represented: about 9.2% of the library has one in this group of screens.
Rab9 promoter act: qHTS Assay for Rab9 Promoter Activators | Potency, µM (highest dose often 9.22 µM), for inactives: at the top dose activation, negative = inhibition, most hits filed as activators | Huh7 Rab9 promoter-luciferase reporter, luminescence, 24 h | AID 485297, 2010 | hit rate 2.8% among 320,000; further: % of control where 0% means no effect; nearly all actives have a fitted effect of over 60% in size
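Stable Rab9-luc Huh7, 1500 cells/well, 2 h settle; cmpd in DMSO, 24 h, 37 °C/5% CO2; luciferase reagent 10 min RT; luminescence.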
SMN2 splice enh: qHTS Assay for Enhancers of SMN2 Splice Variant Expression | Potency, µM (highest dose often 46.1 µM), for inactives: at the highest dose activity change, positive = activation, most hits filed as activators | hit rate 2.8% among 210,000 | HEK293 SMN2-luciferase splicing reporter, luminescence, 30-36 h; further: % of control where 0% means no effect; nearly all actives have a fitted effect of over 55% in size
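HEK293 cells carry an SMN2 minigene-luciferase reporter in which exon 7 inclusion puts luciferase in frame. Cells were seeded at 2000 cells/well, attached for 10-12 hours, then exposed to compounds for 30-36 hours at 37C before ONE-Glo luminescence.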
ELG1 genotoxic: qHTS screen for small molecules that induce genotoxicity in human embryonic kidney (HEK293T) cells expressing luciferase-tagged ELG1. HEK293T ELG1-luciferase reporter, luminescence, 16 h. Potency, µM (doses to about 46 µM), inactives show at the highest dose activity change, positive = activation, usual class: activators. hit rate 1.3% among 330,000; further: % of control where 0% means no effect; nearly all actives have a fitted effect of over 60% in size
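DMSO vehicle served as control against compound-treated ELG1-luciferase HEK293T cells; exposure lasted 16 hr at 37 °C and 5% CO2, followed by ONE-Glo luminescence detection after 30 min.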
ELG1 repair inh: qHTS screen for small molecules that inhibit ELG1-dependent DNA repair in human embryonic kidney (HEK293T) cells expressing luciferase-tagged ELG1; Potency, µM (doses to about 46.1 µM), without a hit: top-dose activity change, negative = inhibition, actives largely listed as inhibitors; hit rate 2.3% among 330,000; HEK293T ELG1-luciferase reporter, luminescence, 16 h; DNA damage induced by 5-fluorouridine; further: on the % scale 0 is the no-effect control and ±100 the full control effect; nearly all actives have a fitted effect of over 55% in size
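Cells (2,000 per well) received 5-fluorouridine plus test compound or DMSO and were incubated 16 hr at 37 °C, 5% CO2. Luciferase activity was read by luminescence 30 min after ONE-Glo addition; signal suppression marked inhibition of damage-induced ELG1 function.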
FLuc modulator: qHTS profiling assay for firefly luciferase inhibitor/activator using purifed enzyme and Km concentrations of substrates (counterscreen for miR-21 project). Luciferin 4-monooxygenase (Photinus pyralis), P08659. purified FLuc, Km substrates, luminescence inhibition. Potency, µM (top dose mostly 57.5 µM), for inactives: top-dose activity change, negative = inhibition, actives largely listed as inhibitors. hit rate 6.9% among 360,000. AID 588342, 2011;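 further: plate controls were vehicle for no effect and reference inhibitor for full effect; nearly all actives have a fitted effect of over 55% in size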
Target sequence (P08659 whole entry, looked up): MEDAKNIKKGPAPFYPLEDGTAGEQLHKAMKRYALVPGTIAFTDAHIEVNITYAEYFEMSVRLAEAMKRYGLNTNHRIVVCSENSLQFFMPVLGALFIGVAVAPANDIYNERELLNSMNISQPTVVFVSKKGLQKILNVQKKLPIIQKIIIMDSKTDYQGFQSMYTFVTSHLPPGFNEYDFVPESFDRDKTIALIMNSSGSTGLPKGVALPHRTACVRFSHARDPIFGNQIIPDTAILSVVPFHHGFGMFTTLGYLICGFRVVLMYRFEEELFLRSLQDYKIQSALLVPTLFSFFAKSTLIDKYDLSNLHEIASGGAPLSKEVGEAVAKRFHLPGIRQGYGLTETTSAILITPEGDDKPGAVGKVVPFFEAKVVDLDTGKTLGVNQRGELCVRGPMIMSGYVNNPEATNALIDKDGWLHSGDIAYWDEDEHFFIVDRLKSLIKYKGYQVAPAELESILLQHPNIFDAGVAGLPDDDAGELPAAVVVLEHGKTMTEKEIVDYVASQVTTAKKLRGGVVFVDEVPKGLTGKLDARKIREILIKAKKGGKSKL
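Purified P. pyralis luciferase (10nM final) with 10uM D-luciferin and 10uM ATP (Km levels) in 50mM Tris acetate pH 7.5, 10mM Mg acetate, 0.01% Tween-20, 0.05% BSA; qHTS 6-point titration, ~60 µM downward; luminescence read.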
NPC1 promoter act: qHTS Assay for NPC1 Promoter Activators | hit rate 2.4% among 320,000 | Huh7 NPC1 promoter luciferase reporter, 24 h | Potency, µM (series often up to 9.22 µM), for inactives: at the highest dose activation, actives largely listed as activators | AID 485313, 2010; further: % of control where 0% means no effect; nearly all actives have a fitted effect of over 60% in size
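Compounds in DMSO were transferred onto Huh7 NPC1-luciferase reporter cells pre-incubated 2 h; after 24 h at 37 °C, Amplite reagent was dispensed and luminescence recorded 10 min later.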
* marks the source's active call; other numbers are inactive results; ? = inconclusive; . = no result shown; [ ] = another dose, or the depositor's remark. The call rests on the fitted dose curve; in most records, active means well fitted curve in the direction sought with a large enough effect; inconclusive means small, poorly fitted or top-dose-only effect, or another doubt; inactive means no such curve, though single readings can be large; an effect the other way counts as inactive or inconclusive. Potency means the concentration at half of the fitted maximal effect.

SMILES | Rab9 promoter act | SMN2 splice enh | ELG1 genotoxic | ELG1 repair inh | FLuc modulator | NPC1 promoter act
Cc1ccc(N2CCN(c3ccc(NCc4nc5ccccc5n4C)cc3)CC2)cc1 | 1.7% | -24.9% | 0.1% | -0.6% | -18.6% | -0.2%
Cc1ccsc1/C=N/Nc1nc2ccccc2s1 | 1.78µM* | 1µM* | 1.46µM* | ? | 1.69µM* | 3.55µM*
Nc1nc(Cl)nc2c1ncn2[C@@H]1O[C@H](COP(=O)(O)OP(=O)(O)OP(=O)(O)O)[C@H](O)[C@H]1O | . | -10.2% | . | . | . | .
Cc1ccc(C)c(-n2c(-c3ccc(Br)cc3)csc2=NC(=O)c2ccccc2F)c1 | -3.2% | . | -9.8% | 11.6µM* | 1.2% | 0.1%
Cc1cccc(C(=O)c2c(N)sc3c2CCCC3)c1 | 1.5% | . | -1.7% | 7.4% | 0.9% | -4.2%
CC(=O)c1ccc(NC(=O)CSc2nnc3ccc(-c4ccccn4)nn23)cc1 | -3.2% | . | -2.6% | -0.8% | 3.7% | 1.4%
COc1ccc(C(=O)NN/C(=N/S(=O)(=O)c2ccc(C)cc2)c2ccccc2)cc1 | 2.51µM* | . | ? | ? | 5.36µM* | 2.82µM*
CS(=O)(=O)N1CCN(c2ccccc2NC(=O)c2ccc(-c3ccc(Br)cc3)o2)CC1 | 3.0% | -13.4% | -11.7% | 14.6µM* | -12.3% | 1.0%
COc1ccc(CNC(=O)C2CCCN(c3nccc(C)n3)C2)cc1 (stereo not given) | -0.3% | 22.3% | -2.2% | -22.2% | 1.5% | -1.2%
CC(=O)N1CCC2(CC1)OC(=O)C(C)=C2C(=O)NCc1cccc(Cl)c1 | . | . | . | . | 1.5% | .
COc1ccc(CN2C(=O)N(c3ccc(F)cc3)C(=O)C2CC(=O)Nc2ccccc2)cc1 (stereo not given) | . | 0.8% | . | . | -7.5% | .
CCN(Cc1ccccc1)c1ccc(/C=N/N2CCOCC2)cc1 | 11.6% | -14.1% | 13.2% | ? | ? | 16.5%
Cc1nn(-c2ccc(F)cc2)c(N)c1C1(O)C(=O)Nc2ccccc21 (stereo not given) | -1.4% | 6.7% | 0.7% | -6.9% | -2.6% | -1.5%
Cc1nc2c(-c3ccc(F)cc3)c(C)nn2c(N2CCOCC2)c1C | 1.1% | -29.5% | -6.6% | ? | -2.9% | 0.7%
COc1cc2c(cc1NC(=O)COCC(=O)O)oc1ccccc12 | -2.8% | . | 2.3% | 4.1% | 16.9µM* | -4.8%
CC(=O)Nc1ccc(C(=O)OCc2ccc(Br)cc2)cc1 | -0.9% | -8.4% | 4.9% | 11.6% | -15.5% | 1.6%
C/C(=N\OC(=O)c1ccccc1F)c1nccs1 | 2.9% | -13.7% | 0.8% | 2.4% | 1.35µM* | 3.9%
Fc1ccccc1-c1nc(-c2cnccc2C(F)(F)F)no1 | 10.0% | . | -10.5% | ? | ? | 1.3%
C/C(=N\NC(=O)c1cccc(O)c1)c1cccc(NC(=O)c2ccc(F)cc2)c1 | 13.8% | . | 2.5% | ? | 1.9µM* | ?
COc1ccc(S(=O)(=O)c2cnc(SCC(=O)Nc3cc(F)ccc3C)[nH]c2=O)cc1Cl | . | -7.8% | . | . | 9.53µM* | .
Cc1c(C(=O)NC2CCC(C)CC2)oc2ccccc12 (stereo not given) | 2.82µM* | . | ? | ? | 9.53µM* | 3.16µM*
CC(C)C(OC(=O)CN1C(=O)COc2ccccc21)C(=O)NC1CCCC1 (stereo not given) | 3.7% | -13.1% | -0.2% | -21.7% | 2.8% | 1.1%
Cc1ccc(NC(=O)C(C)OC(=O)c2ccc(Cl)nc2)cc1S(=O)(=O)N1CCOCC1 (stereo not given) | -1.3% | . | -1.0% | -26.7% | 1.5% | -2.2%
COc1ccc2nc(SCC(=O)Nc3ccc4c(c3)OCCO4)[nH]c2c1 | 15.0% | -13.0% | ? | ? | 13.5µM* | 1.7%
Cc1cc(SCC(=O)N/N=C/c2ccc(O)c(O)c2O)c(C)cc1Br | -28.5% | 3.2% | 10.1% | 2.5% | -17.8% | -11.4%
SMILES | Rab9 promoter act | SMN2 splice enh | ELG1 genotoxic | ELG1 repair inh | FLuc modulator | NPC1 promoter act
Cc1ccc(C(=O)CC(=O)c2ccc(C(C)(C)C)cc2)cc1 | ? | . | 5.9% | ? | 9.53µM* | ?
COc1cc(SC)ccc1C(=O)Nc1nc2ccccc2[nH]1 | -43.1% | . | -17.3% | ? | 0.0135µM* | -32.2%
COc1ccc(-c2cc(-c3nnc(COC(=O)c4ccncc4)o3)c3ccccc3n2)cc1OC | -1.4% | -4.9% | -17.0% | 18.3µM* | ? | -0.1%
Cc1ccc(-c2cc(C(=O)Nc3nccs3)c3ccccc3n2)o1 | -3.7% | -34.5% | -8.0% | -19.4% | 10.7µM* | -3.2%
O=C(C1=C[C@H](c2ccc(Br)cc2)C[C@H](OCCCCO)O1)N1CCOCC1 | 0.02µM* | . | 9.1% | ? | -38.1% | 0.0251µM*
COc1cccc(NC(=O)Nc2ccc(C)c(Cl)c2)c1 | 2.82µM* | 12.6µM* | ? | ? | 2.69µM* | ?
O=c1[nH]cc(N(CCO)CCO)c(=O)[nH]1 | -2.8% | . | -3.5% | 1.1% | -2.3% | 0.2%
NS(=O)(=O)c1cccc(NC(=O)COC(=O)Cc2ccc(Cl)cc2)c1 | 2.7% | 3.0% | 2.4% | -6.0% | 1.7% | -1.6%
O=C(/C=C/c1ccccc1)/C=C/c1ccccc1 | 10.5% | -89.7% | -16.2% | ? | 3.38µM* | 1.3%
COc1cc(O)ccc1-c1nc2cc(C)ccn2c1Nc1ccccc1C | . | ? | . | . | -20.6% | .
COC(=O)C(CCSC)NC(=O)c1cc2c(n(-c3ccc(Cl)cc3)c1=O)CCCC2=O (stereo not given) | . | -6.3% | . | . | -2.2% | .
CCc1ccc(NC(=O)Cn2c(=O)n(-c3cc(OC)c(OC)c(OC)c3)c(=O)c3ccccc32)cc1 | . | ? | . | . | 0.4% | .
NC(=O)COc1ccccc1 | -4.8% | . | -3.4% | -9.8% | 0.2% | -3.8%
COc1cccc(-c2nn(-c3ccccc3)cc2CO)c1 | . | 6.5% | . | . | 13.5µM* | .
O=C(Nc1nc2ccccc2[nH]1)c1ccc(Br)o1 | ? | 12.6µM* | ? | ? | 9.53µM* | ?
CCOC(=O)C1=C(O)/C(=C/c2ccccn2)SC1=Nc1ccc(Cl)cc1 | 0.7% | -26.0% | -4.4% | 20.6µM* | 1.9% | -5.2%
COc1cc(-c2coc3cc(OCc4ccccc4)c(OC)c(O)c3c2=O)cc(O)c1OC | . | 1.1% | . | . | . | .
Cc1ccc2scc(N3CCN(c4ccc(F)cc4)CC3)c(=O)c2c1 | . | . | . | . | -11.6% | .
O=C(Nc1nc2ccccc2s1)c1ccccc1[N+](=O)[O-] | ? | . | ? | ? | 16.9µM* | ?
